# ELG1 repair inh: qHTS screen for small molecules that inhibit ELG1-dependent DNA repair in human embryonic kidney (HEK293T) cells expressing luciferase-tagged ELG1 | HEK293T ELG1-luciferase reporter, luminescence, 16 h; DNA damage induced by 5-fluorouridine | Potency, µM (top dose mostly 46.1 µM), for inactives: at the top dose activity change, negative = inhibition, actives largely listed as inhibitors | 2.3% of 330,000 active | AID 504467, 2011; note: nearly all actives have a fitted effect of over 55% in size
#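 Cells (2,000 per well) received 5-fluorouridine plus test compound or DMSO and were incubated 16 hr at 37 °C, 5% CO2. Luciferase activity was read by luminescence 30 min after ONE-Glo addition; signal suppression marked inhibition of damage-induced ELG1 function.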
# DT40 TDP1 CPT: qHTS for Inhibitors of human tyrosyl-DNA phosphodiesterase 1 (TDP1): qHTS in cells in presence of CPT; chicken DT40 Tdp1-/-;hTDP1 cells + 20 nM CPT, ATP luminescence, 48 h; Potency, µM (series often up to 46.2 µM), without a hit: at the highest dose activity change, negative = growth inhibition, actives largely listed as inhibitors; 12% of 420,000 active; note: nearly all actives have a fitted effect of over 55% in size
#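 Cell growth measured by CellTiter-Glo luminescence after a minimum 48 h, 37 C compound exposure with 20 nM CPT in Tdp1-knockout DT40 cells stably expressing hTDP1, seeded 400/well; qHTS titration format.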
# 12-LOX inh: Primary qHTS assay for inhibitors of human arachidonate 12S-lipoxygenase (ALOX12): Round 2. 1.1% of 580,000 active. Potency, µM (titrated, usually from 108 µM), inactives show at the highest dose activity change, negative = inhibition, hits mostly inhibitors. Polyunsaturated fatty acid lipoxygenase ALOX12 (Homo sapiens), P18054. purified 12hLO, xylenol orange hydroperoxide absorbance
#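 Hydroperoxide product was detected by ferrous iron/xylenol orange as the 573 to 405 nm absorbance ratio. Arachidonic acid at 40 uM (final) was turned over for 30 min at room temperature by 150 nM human 12hLO, pH 7.0 Hepes buffer, after 15 min compound preincubation.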
# RORg inh: qHTS for inhibitors of ROR gamma transcriptional activity. 5.4% of 310,000 active. AID 2551, 2010. Potency, µM (top dose mostly 53.6 µM), without a hit: at the top dose activity change, negative = inhibition, actives largely listed as inhibitors. Nuclear receptor ROR-gamma (Mus musculus), P51450. Drosophila S2 Gal4-RORgamma UAS-luciferase reporter, 20 h; note: nearly all actives have a fitted effect of over 60% in size
# Target sequence (P51450 whole entry, looked up, the tested form may be a part): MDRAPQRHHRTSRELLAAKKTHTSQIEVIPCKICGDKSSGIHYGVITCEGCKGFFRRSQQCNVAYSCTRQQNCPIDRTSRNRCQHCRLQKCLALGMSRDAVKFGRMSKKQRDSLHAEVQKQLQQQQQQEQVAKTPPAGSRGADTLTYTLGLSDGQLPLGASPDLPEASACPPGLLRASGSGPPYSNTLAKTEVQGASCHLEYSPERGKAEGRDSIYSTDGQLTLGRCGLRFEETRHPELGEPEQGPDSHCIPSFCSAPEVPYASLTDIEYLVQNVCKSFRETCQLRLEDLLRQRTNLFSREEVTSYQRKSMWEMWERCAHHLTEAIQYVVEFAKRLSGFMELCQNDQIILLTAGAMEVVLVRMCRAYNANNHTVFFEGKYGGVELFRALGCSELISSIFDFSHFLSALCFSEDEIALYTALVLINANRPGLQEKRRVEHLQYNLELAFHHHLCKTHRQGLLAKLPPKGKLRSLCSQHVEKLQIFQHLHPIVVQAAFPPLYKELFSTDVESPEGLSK
#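 Schneider cells (Drosophila), stable Gal4 DBD–ROR gamma + UAS-luc; 1 hr cmpd preincubation; Cu2+ induction 700 uM final; 20 hr ambient; luminescence.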
# Gal4-VP16 FLuc: VP16 counterscreen qHTS for inhibitors of ROR gamma transcriptional activity | Drosophila S2 Gal4-VP16 UAS-luciferase, luminescence, 20 h | Potency, µM (doses to about 53.6 µM), without a hit: top-dose activity, negative = inhibition, actives largely listed as inhibitors | 3.5% of 310,000 active | AID 2546, 2010;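 note: Gal4-VP16 expression switched on by copper sulfate through the metallothionein promoter; nearly all actives have a fitted effect of over 50% in size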
# TDP1 cell noCPT: qHTS for Inhibitors of human tyrosyl-DNA phosphodiesterase 1 (TDP1): qHTS in cells in absence of CPT; DT40 Tdp1-/- hTDP1 cells, no CPT, ATP luminescence, 48 h; Potency, µM (highest dose often 46.2 µM), for the others: top-dose activity change, negative = growth inhibition, hits mostly inhibitors; 15% of 420,000 active; note: nearly all actives have a fitted effect of over 55% in size
#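 Growth kinetics read by CellTiter-Glo luminescence after ≥48 hr at 37 °C. Cells: DT40 Tdp1-/- stably carrying human TDP1, 400 per well, compound exposure in the absence of CPT (DMSO vehicle).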
# * = called active by the depositor; ? = inconclusive; · = no result given; [ ] = another dose, or the depositor's remark. Rows were chosen to be rich in hits. Some 15% of all compounds tested hit in one or more screens of this group. Calls come from the whole dose curve; as a rule, active = well fitted curve in the direction sought with a large enough effect; inconclusive = small, poorly fitted or top-dose-only effect, or another doubt; inactive = no such curve, though single readings can be large; an effect the other way counts as inactive or inconclusive. % is set by controls: 0 for no effect and ±100 for the full control effect; potency is the fitted concentration of half-maximal effect.
SMILES,ELG1 repair inh,DT40 TDP1 CPT,12-LOX inh,RORg inh,Gal4-VP16 FLuc,TDP1 cell noCPT
CCOc1ccc(-c2n[nH]c(=S)c3ccccc23)cc1,-2%,23µM*,0%,7.1µM*,10µM*,?
N#C/C(=N\Nc1ccccc1[N+](=O)[O-])C(=N)N1CCCCC1,?,5.8µM*,?,?,-19%,5.8µM*
COc1ccc(/C=C/C(=O)NC2=NCCS2)cc1OC,?,-29%,-1%,1%,23%,?
CCCc1ccc(S(=O)(=O)N2CCC(n3cnnc3C)CC2)cc1,·,·,1%,·,·,·
Cc1ccc2nc3c(cc(C(=O)NC4CCCCC4)c(=N)n3C3CCCCC3)c(=O)n2c1,0%,?,-12%,-12%,-1%,15µM*
O=C(NCCn1cc(SCc2ccccc2)c2ccccc21)c1ccccc1F,13µM*,21µM*,11%,?,4%,?
COc1ccc(OC)c(CCNC(=O)C(C)n2c(C)c3cnn(-c4ccccc4)c(=O)c3c2C)c1 (configuration not stated),·,21µM*,-14%,·,·,?
S=C(Nc1ccccc1)N1N=CCC1c1ccccc1 (configuration not stated),?,12%,11%,?,7.9µM*,-8%
NC(=S)Cc1nc(-c2ccccc2)cs1,?,?,?,11µM*,8.9µM*,?
COCCn1cnc2c1c(=O)n(CC(=O)Nc1cccc(C)c1C)c(=O)n2Cc1ccccc1,·,·,-4%,·,·,·
CCNc1nc(NC(C)C)nc(SCCOc2ccc(C)cc2)n1,11%,16µM*,?,-30%,?,23µM*
CC1C(=O)N(Cc2cccc(F)c2)c2ccccc2N1C(=O)c1ccccc1 (configuration not stated),23µM*,?,2%,10%,3%,15µM*
COC(=O)c1c(NC(=O)CN2CCCC(C)C2)c2c(C)cccc2n1C (configuration not stated),-13%,?,38%,-37%,-8%,6.5µM*
Cc1ccc(F)cc1NC(=O)C1CCCCC1,·,·,-28%,·,·,·
CC(C(=O)N1CCOCC1)N1C(=O)c2cccc3cccc(c23)C1=O (configuration not stated),8%,-14%,-12%,-15%,4%[10 µM],-23%
Fc1ccc(-n2ncc3c(Nc4ccc(Oc5ccc(Cl)cc5)cc4)ncnc32)cc1,·,?,-16%,·,·,18µM*
COc1ccc2c(c1)[C@H]1[C@H](CO2)[C@H](c2ccccc2)[C@]2(C)C(=O)Nc3cc(F)ccc3C(=O)N12,-16%,?,0%,·,·,18µM*
COc1ccc(NC2=Nc3cccc4cccc2c34)cc1OC,-1%,23µM*,?,-14%,-3%,26µM*
O=C(CCCc1ccccc1)N[C@@H]1CN(c2ccncn2)C[C@H]1CO,·,·,19%,·,·,·
Cc1ccccc1-n1c(SCC(=O)Nc2ccc(Cl)cc2Cl)nc(O)cc1=O,·,5%,6.3µM*,·,·,-5%
O=S(=O)(N1CCOCC1)N1CCCC(c2ccccc2)(c2ccccc2)C1,·,·,53%,·,·,·
COc1ccc(OC)c(NC(=O)C2(C)CCN2C(=O)Cc2ccc(Cl)cc2Cl)c1 (configuration not stated),·,21µM*,14%,·,·,18µM*
Cc1onc(-c2ccccc2Cl)c1C(=O)NC(=S)NCCc1ccccc1,-3%,2%,?,10µM*,20µM*,-28%
CC(=O)c1ccc(S(=O)(=O)NCCc2csc(-c3cccnc3)n2)cc1,-4%,-21%,-3%,?,-5%,-26%
CCc1cc2c(=O)c(-c3nc4ccccc4n3C)c(C)oc2c(CN2CCN(CCO)CC2)c1O,12%,16µM*,-16%,-7%,2%,?
SMILES,ELG1 repair inh,DT40 TDP1 CPT,12-LOX inh,RORg inh,Gal4-VP16 FLuc,TDP1 cell noCPT
COc1ccc(-c2cn3c(n2)sc2cc(C(=O)NCCC4=CCCCC4)ccc23)cc1,·,?,-32%,·,·,13µM*
CC1=C(C(=O)Nc2ccccc2)C(c2ccc(Cl)cc2)N2C(=O)CSC2=N1 (configuration not stated),·,·,-6%,·,·,·
CCn1nnc2cc(C(=O)NCCc3ccccc3F)ccc21,?,14%,?,?,11µM*,-15%
CO[C@@H]1[C@@H](OC)[C@H](C)[C@@](O)(CC(=O)O)O[C@H]1[C@H](C)[C@H]1O[C@@]2(CC[C@@](C)([C@H]3CC[C@@](C)([C@@H]4O[C@@H]([C@H]5O[C@](C)(O)[C@H](C)C[C@@H]5C)C[C@@H]4OC4C[C@H](OC)[C@@H](OC)[C@H](C)O4)O3)O2)C[C@H](O)[C@H]1C (some centres not stated),·,0.6µM*,-2%[22.9 µM],·,·,0.34µM*
CCN(CC)c1ccc(NC(=O)c2c(OC)cccc2OC)c(C)c1,·,-12%,-5%,0%,8%,-10%
Cn1cc(C(=O)N/N=C/C(Br)=C/c2ccccc2)ccc1=O,-12%,3.3µM*,0%,?,?,2.3µM*
Cc1cccc(C(=O)NCCC(=O)N2CCCCCC2)c1,·,·,33%,·,·,·
CCOC(=O)[C@H]1[C@H]2COc3ccc(Cl)cc3[C@@H]2N2C(=O)CN(Cc3ccc(F)cc3)C(=O)[C@@]12C,?,?,1%,·,·,?
CC(=O)c1c(C)nn(CC(O)COc2ccc3c(c2)CCC3)c1C (configuration not stated),?,?,2%[57.4 µM],?,-6%,16µM*
CC(=O)c1ccc(NC(=O)CN2C(=O)NC3(CCC(C)CC3)C2=O)cc1 (configuration not stated),·,·,-5%,·,·,·
COc1ccc(NC(=O)c2ccco2)cc1NC(=O)c1cc2ccccc2o1,?,23µM*,3%,12%,1%,15µM*
COCCn1c(C)cc(C(=O)CSc2nnc(Nc3ccccc3)s2)c1C,·,·,14%,·,·,·
CCC(C)NC(=O)CCN(CC)C(=O)c1cc(C)oc1C (configuration not stated),·,·,21%,·,·,·
O=C(CC(=O)N/N=C/c1ccccc1)NCc1ccccc1,3%,-4%,1%,2%,1%,-5%
Cc1nn(-c2ccc(N3CCCCC3)nn2)c(C)c1CCC(=O)Nc1ccc(F)cc1F,·,16µM*,0%,·,·,18µM*

# From PubChem BioAssay
